The assay can be described thus: Her2 expression decrease, cell viability multiplex – SKBR3 breast tumor cells, AlphaScreen, ATP viability, primary screen (AID 461).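 Note: percent of carrier control wells set as 100% viability.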 As to conditions: SKBR3 Her2 protein level, 18-24 h, measured here: SKBR3 viability, ATP luminescence, at 10 µM.
As usually defined, the viability is a read-out of living cells in per cent, often relative to untreated cells. `CC1Cc2nc(SCC(=O)Nc3ccc(F)cc3F)n(C)c(=O)c2S1` (stereo not given): the viability was 90%.
Next, `COC(=O)CCn1nnc(-c2cccs2)n1`: 99.5%; `CCN(C#N)c1nc(NC(C)C)nc(NC(C)C)n1`: 96.5%; `COc1ccccc1C(=O)Nc1ccc(S(=O)(=O)N2CCCC2)cc1`: 95.5%.
Next, `COC(=O)c1[nH]c2ccccc2c1NC(=O)CN1CCC(C(N)=O)(N2CCCCC2)CC1`: 96%.
Consider `CC(O)c1c(OCc2ccccc2)ncnc1OCc1ccccc1` (stereo not given), for which the viability worked out at 83.5%.
Take `Cc1c(C(=O)OC(C)C)[nH]c2c1C(=O)CCC2`: the viability amounted to 96.5%.
For the molecule `CC(C)CNC(=O)C1C2C=CC(C2)C1C(=O)O` (stereo not given), the viability was determined as 96%.
Regarding `COc1cccc(Cn2c(Oc3ccccc3)nc3c2c(=O)n(C)c(=O)n3C)c1`, the viability worked out at 100%.
Take `CC(C)(C)NC(=O)Cn1nnc(-c2cccs2)n1`: the viability was determined as 94%.
Turning to `COc1cc(CN2CCN(C(=O)CC(C)C)CC2)cc(OC)c1O`, the viability came to 114%.
Consider `CCn1c(C)nc2cc(C(=O)OCCC(F)(F)F)ccc21`, for which the viability is 100%.
Take `CCn1c(CC(=O)Nc2cccc(OC)c2)nnc1SCC(=O)Nc1nccs1`: the viability is 98%.
Regarding `CCOc1cc(NC(=O)c2ccco2)c(OCC)cc1NC(=O)CCC(=O)NCc1cccnc1`, the viability was 95.5%.
Turning to `CCN(CC)c1ccc(CNc2ccc(Br)cn2)cc1`, the viability was 108%.
On to `CCOc1ccccc1C(=O)NCCC(=O)O`, for which the viability amounted to 95%.
For the molecule `Cc1ccc(-c2csc3nnc(SCC(=O)NCc4ccco4)n23)cc1`, the viability was 88.5%.
Next, `C=CCSc1nnc(-c2ccccc2NC(C)=O)c(=O)[nH]1`: 106%; `CNC(=O)CSc1nnc(-c2cccc(S(=O)(=O)N3CCOCC3)c2)n1-c1ccc(F)cc1`: 78.5%.
Turning to `O=C(NCc1ccccc1)C1CCN(S(=O)(=O)N2CCCCCC2)CC1`, the viability is 85%.
As to `CC(C(=O)N1CCc2ccccc21)N1CCc2ccccc2C1` (stereo not given), the viability was determined as 82%.
Take `CCCNC(=O)c1ccccc1C(=O)NCCC`: the viability was found to be 93.5%.
Consider `CCCC(C)c1nnc(NC(=O)C2CCCO2)s1` (stereo not given), for which the viability turned out to be 126%.
Consider `CCN(CC)S(=O)(=O)c1cccc2c(N(C)C)cccc12`, for which the viability worked out at 99.5%.
Next, `O=C1CC(C2CCCO2)C(=O)N1Cc1ccccc1` (stereo not given): 98%; `O=c1[nH]c(SCc2cc(=O)n3ccccc3n2)nc2c1CCC2`: 101%; `COC(=O)c1cc2oc(C)cc2n1CC(=O)N(C)c1ccccc1`: 93%.
Consider `Cc1cc(NC(=O)Cn2cnc3c2c(=O)n(C)c(=O)n3C)n(-c2ccccc2)n1`, for which the viability is 116%.
The value for `CCc1nnc(NC(=O)c2cc3c(s2)CCCCC3)s1` was 92.5%.
`Cc1ccc(-c2ccc(=O)n(CCC(=O)NCc3ccccn3)n2)cc1`: the viability came out at 94.5%.
For the molecule `CCC(=O)N1CCc2cc(S(=O)(=O)CCC(=O)Nc3c(C)n(C)n(-c4ccccc4)c3=O)ccc21`, the viability came to 96%.
The value for `CC(=O)N1CCc2cc(S(=O)(=O)NCCC3=CCCCC3)ccc21` was 108%; that for `COc1cccc(-n2nc(C(=O)Nc3ccc4c(c3)OCO4)c3ccccc3c2=O)c1` was 109%; that for `COCCCNS(=O)(=O)c1ccc2c(c1)CCN2C(C)=O` was 97%.
`Cc1ccc(S(=O)(=O)N2CCC(C(=O)NCCN3CCCCCC3)CC2)cc1`: the viability amounted to 91%.
Next, `CCN(CC)c1ccc(-c2nn3c(-c4cccnc4)nnc3s2)cc1`: 91.5%; `Cc1cccc(-c2c3c(=O)n(C)c(=O)n(C)c3cn2-c2ccc(O)cc2)c1`: 102%.
`CCOC(=O)c1[nH]c2ccc(OC)cc2c1NC(=O)CCN1CCC(C)CC1`: the viability is 101%.
For the molecule `CCS(=O)(=O)N1CCCC(C(=O)NCc2ccccc2Cl)C1` (stereo not given), the viability was found to be 90%.
For `Cc1ccc(N2CC(C)Cn3c2nc2c3c(=O)n(CC(=O)OCc3ccccc3)c(=O)n2C)cc1C` (stereo not given), the viability stood at 86.5%.

Values taken from PubChem BioAssay.
